Pf Dd2 inh – blocks in vitro growth of P. falciparum Dd2; P. falciparum Dd2 growth, SYBR Green, 72 h; Potency, µM (titrated, usually from 28.9 µM), for the others: at the top dose activity, negative = inhibition, usual class: inhibitors; 120,000 tested, 4.3% active; AID 1347417; active = well fitted inhibition curve with a large enough effect;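 note: plate controls were DMSO vehicle for no effect and reference drug for full effect; nearly all actives have a fitted effect of over 65% in size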
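Readout: SYBR Green fluorescence, 485 nm excitation, 535 nm emission, after ~16 h lysis at 37C. Before that, Dd2-infected red cells (2.5% hematocrit) grew 72 h with compound, 29 uM top final concentration.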
An asterisk follows results filed as active; [ ] = dose if it differs, or a comment. The entries come from a sample that favours hits as a whole. Potency is the fitted concentration of half-maximal effect.

Results for Clc1cc(N2CCN(c3ncccn3)CC2)n2nccc2n1 ?
Pf Dd2 inh: -16%[44.1 µM]

How did O=C(NCCc1ccccc1)c1ccc(Cn2c(SCc3cccc(F)c3)nc3cccnc32)cc1 do in these assays?
Pf Dd2 inh: 13µM*

What do the screens show for `CO[C@H]1C(=O)N(C(C)C)[C@H]1C1CCN(S(=O)(=O)c2cn(C)cn2)CC1`?
Pf Dd2 inh: -16%

How did CCN(CC)C(=O)C[C@@H]1c2nc(NC(=O)C3CCC3)sc2C[C@@H]2[C@](C)(CO)[C@H](O)CC[C@]21C do in these assays?
Pf Dd2 inh: 7.1µM*

What do the screens show for `O=C1CCN(C(=O)C2CCCCC2)CCCC(C(=O)NCc2ccccc2)CCN1` (stereo not given)?
Pf Dd2 inh: -21%

Results for CNC(=O)[C@@H](c1ccc(OC)cc1)N1CCC[C@H]1C(=O)N1CCCC1 ?
Pf Dd2 inh: -13%[44.1 µM]

How did COCCN1C(=O)c2ccccc2C(C(=O)NCc2ccccc2)C12CCCC2 (stereo not given) do in these assays?
Pf Dd2 inh: -15%

What do the screens show for `O=C(OCc1ccccc1)N1CCCC2(C1)C(=NC1CCCCC1)NC(=O)N2c1cccnc1` (stereo not given)?
Pf Dd2 inh: inactive

What do the screens show for `Cc1cccc(NC(=O)N2CC3CC(C2)[C@H]2CCCC(=O)N2C3)c1` (stereo not given in full)?
Pf Dd2 inh: -13%

Results for CCN1c2cc(C(=O)NC3CCCCC3)ccc2C(=O)N2CCCCC21 (stereo not given) ?
Pf Dd2 inh: inactive

Results for Cc1nn(-c2ccc(C(F)(F)F)cc2)c(C)c1[C@@H]1C=C[C@@H](NS(=O)(=O)c2ccccc2)C1 ?
Pf Dd2 inh: inactive

Results for CN(Cc1cccc2ccccc12)C(=O)c1cc(CN2CCOCC2)on1 ?
Pf Dd2 inh: -17%

Results for CCN1CCN(CCNC(=O)C2CCCCC(=O)N2Cc2ccccc2)CC1 (stereo not given) ?
Pf Dd2 inh: -3%

Results for COc1cc(OC(F)(F)F)ccc1C(=O)N1CCC(C)(C(=O)O)CC1 ?
Pf Dd2 inh: 4%

How did O=C(O)C[C@@H]1CCN(C(=O)c2ccco2)C[C@@H]1CCN1CCOCC1 do in these assays?
Pf Dd2 inh: 16%[44.1 µM]

Results for CC1CCC2(CC1)OCC(C(=O)NCc1ccccc1)N2C(=O)c1ccc(Cl)c(Cl)c1 (stereo not given) ?
Pf Dd2 inh: 8.9µM*

Results for CCCCc1ccc(Nc2cc(C)nc(-n3nc(C)cc3C)n2)cc1 ?
Pf Dd2 inh: 2.8µM*

What do the screens show for `O=C(CC1N=C2c3ccccc3N=C(SCc3ccc(Cl)cc3)N2C1=O)NCc1cccs1` (stereo not given)?
Pf Dd2 inh: 92%

Results for COCCN1C(=O)c2ccccc2C(C(=O)NCC(C)C)C12CCCC2 (stereo not given) ?
Pf Dd2 inh: 1%

What do the screens show for `COCCCNC(=O)N1CCc2nn(CC3CC3)c(=O)n2CC1`?
Pf Dd2 inh: -2%

How did CCOc1ccc(CCNC(=O)C2CCN(Cc3nc(-c4ccc(OC)c(OC)c4)oc3C)CC2)cc1OCC do in these assays?
Pf Dd2 inh: inactive

What do the screens show for `CN(C)c1nc2c(c(=O)[nH]1)CCN(Cc1ccccc1F)CC2`?
Pf Dd2 inh: inactive[5.79 µM]

How did COc1ccc(C(=O)NC[C@@H]2C=C(C)[C@H](CC(=O)N3CCN(C(C)=O)CC3)C[C@H]2C(C)C)cc1 do in these assays?
Pf Dd2 inh: -17%

How did COc1ccc(-c2cn3c(n2)sc2cc(C(=O)Nc4cc(OC)cc(OC)c4)ccc23)cc1 do in these assays?
Pf Dd2 inh: inactive

How did COc1cccc(C(=O)N2CCC(C(=O)Nc3cccc(Cl)c3)CC2)c1 do in these assays?
Pf Dd2 inh: 11%

What do the screens show for `Cc1cccc(NC(=O)c2c(NC(=O)c3cccs3)sc3c2CCC(C)C3)c1` (stereo not given)?
Pf Dd2 inh: 34%

What do the screens show for `COCCc1noc([C@@H]2CC(F)(F)CN2C(=O)c2cccc(C)n2)n1`?
Pf Dd2 inh: 34%

Results for Cc1cc(C(=O)N2CC[C@H]3CC(=O)N(Cc4ccc5c(c4)OCO5)CC[C@H]3C2)no1 ?
Pf Dd2 inh: inactive

How did COc1cc(C(=O)N2CCCn3nc(CO)cc3C2)c2ccccc2n1 do in these assays?
Pf Dd2 inh: -12%

How did CCOc1ccc(NC(=O)NCc2c(-n3cccc3)sc3c2CCCC3)cc1 do in these assays?
Pf Dd2 inh: 30%

What do the screens show for `O=C(Cc1cccs1)N1CCC(Oc2ncccc2C(=O)N2CCCCC2)C1` (stereo not given)?
Pf Dd2 inh: inactive

What do the screens show for `COc1cccc(C(=O)N2CCC(N3C[C@H](O)C[C@H]3C(=O)N3CCN(C(C)C)CC3)CC2)c1`?
Pf Dd2 inh: 5%

What do the screens show for `COC(=O)c1ccc2nc(CO[C@H]3CN(C(C)C)C[C@H]3F)[nH]c2c1`?
Pf Dd2 inh: inactive

What do the screens show for `Cc1cccc(C(=O)N2CCCC(c3noc(-c4cc5c(=O)[nH]c(C)cn5n4)n3)C2)c1` (stereo not given)?
Pf Dd2 inh: 5.6µM*

Results for O=C(NCc1ccc(F)cc1)c1nc(-c2ccc(Cl)nc2)c2cnccn12 ?
Pf Dd2 inh: 7.9µM*

Results for COc1ccc(OC)c(CCNC(=O)c2cnn(-c3ccccc3Cl)c2C2CCN(C(=O)OC(C)(C)C)CC2)c1 ?
Pf Dd2 inh: 7.9µM*

Results for CCOc1cc(C(=O)N2CCc3c([nH]c4ccccc34)C2c2ccccc2)cc(OCC)c1OCC (stereo not given) ?
Pf Dd2 inh: 2µM*

What do the screens show for `Cc1ccccc1Nc1c(-c2ccccc2O)nc2sccn12`?
Pf Dd2 inh: inactive

Results for c1ccc(CN2CCC[C@H]2c2nc(-c3ccnc(N4CCOCC4)c3)no2)cc1 ?
Pf Dd2 inh: 13µM*

What do the screens show for `CCCn1ccc2oc(C)c(C(=O)N3CCN(c4ccc(F)cc4)CC3)c2c1=O`?
Pf Dd2 inh: -13%

What do the screens show for `COC[C@@H]1[C@H](C(=O)N2CCN(c3ccccc3OC)CC2)CCC(=O)N1C`?
Pf Dd2 inh: -20%

What do the screens show for `O=C(NC1CCc2nnc(C3CC3)n2CC1)c1ccoc1` (stereo not given)?
Pf Dd2 inh: inactive

Results for CCOC(=O)/C(C#N)=C/c1ccc(-c2ccccc2)o1 ?
Pf Dd2 inh: 5%

How did N#Cc1ccc(CN2CCC3(Cc4ccccc4CNC3=O)C2)cc1 (stereo not given) do in these assays?
Pf Dd2 inh: 5%

How did CCOC(=O)c1c(NC(=O)CS(=O)(=O)c2ccc(C)cc2)sc2c1CCC(C)C2 (stereo not given) do in these assays?
Pf Dd2 inh: 42%

Results for O=C(O)c1ccccc1C(=O)N1CC[C@H]2COC(=O)N2c2cc(F)ccc2C1 ?
Pf Dd2 inh: -7%[44.1 µM]

What do the screens show for `C=CCCC(CN1CCCC1)Oc1ccc(C(=O)NCC)cn1` (stereo not given)?
Pf Dd2 inh: 3.2µM*

How did O=C(c1ccccc1)c1ccc2nc(N3CCN(c4ccc(F)cc4)CC3)c3nncn3c2c1 do in these assays?
Pf Dd2 inh: 11µM*

What do the screens show for `Cc1nc2cc(C(=O)NC3CCCCCC3)ccc2n1-c1ccc(Br)cc1`?
Pf Dd2 inh: 18%

Results for CCN(CC)S(=O)(=O)c1ccc(OC)c(NC(=O)c2sc3ccccc3c2Cl)c1 ?
Pf Dd2 inh: 29%

How did CN1c2cc(C(=O)N3CCN(C4CCCCC4)CC3)ccc2C(=O)N2CCCCC21 (stereo not given) do in these assays?
Pf Dd2 inh: -9%

How did O=C1CCC2(CCCO2)CCN1Cc1cccc(F)c1F (stereo not given) do in these assays?
Pf Dd2 inh: -8%

What do the screens show for `Cc1ccc(NC(=O)N2CCC(CCNC(=O)CCCc3ccccc3)CC2)cc1`?
Pf Dd2 inh: inactive

What do the screens show for `CCN(CC)C(=O)CCc1c(C)nn(-c2cccc(C)c2)c1Oc1ccccc1`?
Pf Dd2 inh: -14%

High-throughput results (PubChem BioAssay)
